High-throughput results deposited in PubChem BioAssay by National Center for Advancing Translational Sciences (NCATS).
Rab9 promoter act: activates the Rab9 promoter | Potency, µM (top dose mostly 9.22 µM), without a hit: at the top dose activation, negative = inhibition, hits mostly activators | Huh7 Rab9 promoter-luciferase reporter, luminescence, 24 h | 320,000 tested, 2.8% active; note: % of control where 0% means no effect; nearly all actives have a fitted effect of over 60% in size
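Steps: seed 1500 Huh7 Rab9-luc cells per well, rest 2 h at 37 °C; add compound in DMSO; incubate 24 h; add luciferase reagent, 10 min ambient; read luminescence.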
SMN2 splice up: SMN2 splice variant enhancement; 210,000 tested, 2.8% active; HEK293 SMN2-luciferase splicing reporter, luminescence, 30-36 h; Potency, µM (doses to about 46.1 µM), for the others: at the top dose activity change, positive = activation, hits mostly activators; note: % of control where 0% means no effect; nearly all actives have a fitted effect of over 55% in size
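HEK293 cells carry an SMN2 […]–luciferase reporter in which exon 7 inclusion puts luciferase in frame. Cells were plated 10-12 h before compound addition, then incubated 30-36 h at 37C. ONE-Glo luminescence was read; sodium butyrate at 4.5 mM final served as control.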
NPC1 promoter act: NPC1 promoter activation | Huh7 NPC1 promoter luciferase reporter, 24 h | 320,000 tested, 2.4% active | AID 485313 | Potency, µM (top dose mostly 9.22 µM), without a hit: at the highest dose activation, most hits filed as activators; note: % of control where 0% means no effect; nearly all actives have a fitted effect of over 60% in size
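Luminescence read-out of NPC1 promoter-driven luciferase in stably transfected Huh7 cells; compounds delivered in DMSO and left 24 h at 37C, 5% CO2, qHTS titration format.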
ELG1 genotoxic: induces genotoxicity in HEK293T cells with luciferase-tagged ELG1 | HEK293T ELG1-luciferase reporter, luminescence, 16 h | Potency, µM (highest dose often 46 µM), inactives show at the top dose activity change, positive = activation, actives largely listed as activators | 330,000 tested, 1.3% active | AID 504466; note: % of control where 0% means no effect; nearly all actives have a fitted effect of over 60% in size
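HEK293T cells expressing luciferase-tagged ELG1 were exposed to compound or DMSO vehicle for 16 hr at 37 °C and 5% CO2. Luciferase activity was then measured with ONE-Glo after 30 min at room temperature.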
FLuc modulator: counter-screen for miR-21 project: firefly luciferase inhibitors or activators; AID 588342; purified FLuc, Km substrates, luminescence inhibition; Potency, µM (top dose mostly 57.5 µM), inactives show at the top dose activity change, negative = inhibition, most hits filed as inhibitors; 360,000 tested, 6.9% active;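 note: plate controls were vehicle for no effect and reference inhibitor for full effect; nearly all actives have a fitted effect of over 55% in size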
Target sequence (P08659 whole entry, looked up): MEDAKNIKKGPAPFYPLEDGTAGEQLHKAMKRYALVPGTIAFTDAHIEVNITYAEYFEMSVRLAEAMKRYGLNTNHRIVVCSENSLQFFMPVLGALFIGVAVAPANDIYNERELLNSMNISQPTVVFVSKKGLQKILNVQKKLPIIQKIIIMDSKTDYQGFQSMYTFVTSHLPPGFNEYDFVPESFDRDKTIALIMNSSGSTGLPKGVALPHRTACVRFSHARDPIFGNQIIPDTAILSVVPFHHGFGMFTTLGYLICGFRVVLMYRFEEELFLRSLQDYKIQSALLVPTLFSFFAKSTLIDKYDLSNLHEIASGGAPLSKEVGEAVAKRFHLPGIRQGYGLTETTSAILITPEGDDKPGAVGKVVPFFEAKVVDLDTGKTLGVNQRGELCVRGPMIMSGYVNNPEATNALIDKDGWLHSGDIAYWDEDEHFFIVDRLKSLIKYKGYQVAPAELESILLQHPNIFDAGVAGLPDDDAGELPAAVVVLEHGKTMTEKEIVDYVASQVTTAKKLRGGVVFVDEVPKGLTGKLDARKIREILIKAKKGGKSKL
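Purified P. pyralis luciferase, 10 nM final, with Km-level 10 uM D-luciferin and 10 uM ATP in 50 mM Tris acetate pH 7.5, 10 mM Mg acetate, 0.01% Tween-20, 0.05% BSA; 6-point qHTS titration about 60 µM downward; luminescence read.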
Luc counter: Kinase-Glo luciferase inhibition (counter-screen). AID 1379. Potency, µM (titrated, usually from 38.3 µM), inactives show top-dose activity change, negative = inhibition, hits mostly inhibitors. Kinase-Glo luciferase, ATP luminescence, 8 min. Q27757. 200,000 tested, 0.28% active; note: % is set by controls: 0 for no effect and ±100 for the full control effect; nearly all actives have a fitted effect of over 60% in size
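Recombinant Kinase-Glo luciferase, 10 uM ATP (linear range), luciferin; imidazole pH 7.2 / KCl / MgCl2 / Tween / BSA buffer; 8 min RT; luminescence.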
The depositor's hits bear a star; ? = inconclusive; . = no result shown; [ ] = dose if it differs, or a comment. Compounds with a hit are over-represented: about 7.4% of the library has one in this group of screens. Calls come from the whole dose curve; as a rule, active = well fitted curve in the direction sought with a large enough effect; inconclusive = small, poorly fitted or top-dose-only effect, or another doubt; inactive = no such curve, though single readings can be large; an effect the other way counts as inactive or inconclusive. Potency is the fitted concentration of half-maximal effect.

SMILES	Rab9 promoter act	SMN2 splice up	NPC1 promoter act	ELG1 genotoxic	FLuc modulator	Luc counter
CCN(C(=O)CSc1ncccn1)c1cccc2ccccc12	.	.	.	-1%	.	.
Cc1nn(-c2ccc(N3CCOCC3)nn2)c(C)c1CCC(=O)Nc1ccccc1	11%	.	13%	3%	?	.
C[C@]12c3[nH]c4ccccc4c3CCN1C(=O)C(CC(=O)NCCN1CCOCC1)C[C@@H]2C(=O)N1CCOCC1 (stereo partly drawn)	.	.	.	1%	.	.
CCn1c(CNC(=O)COc2ccc(C(C)C)cc2)nnc1SCC(=O)NC1CCCCC1C (stereo not drawn)	-5%	-39%	-4%	-5%	-21%	-1%
Cc1ccc(SCc2nc3ccccc3n2CC(=O)Nc2ccccc2)cc1	4%	6%	-3%	-1%	15µM*	-8%
Cc1nc2ccccn2c1C(=O)N/N=C/c1ccccc1	-4%	.	-2%	1%	-11%	.
CC(=O)N/N=c1\sc2ccccc2n1C	21%	2%	-4%	-7%	2%	2%
COc1ccc(S(=O)(=O)NCC(=O)NCc2cc(=O)n(C)c(=O)n2C)cc1C	-1%	.	-1%	3%	2%	.
N/N=C1/c2ccccc2N[C@H]1OC(=O)Nc1ccccc1	.	21%[9.22 µM]	.	.	.	-4%[7.66 µM]
COc1ccc(-c2cc(C(=O)NCCc3ccc(OC)c(OC)c3)c3ccccc3n2)cc1	.	3%	.	.	6.7µM*	.
CC(C)C1CC(CCN2CCCCC2)(c2ccccc2)CCO1 (stereo not drawn)	5%	-2%	-10%	7%	0%	8%
O=C1c2ccccc2C(=O)c2c(O)ccc(O)c21	.	-3%	.	.	.	1%
COc1cccc(CNC(=O)C(=O)NCC(c2ccco2)S(=O)(=O)c2cccs2)c1 (stereo not drawn)	.	.	.	.	4%	.
CCOC(=O)N1CCN(C(=O)CNC(=O)c2nn(-c3ccc(OC)c(OC)c3)c(=O)c3ccccc23)CC1	12%	.	0%	-11%	6.7µM*	.
CC(C)(C)c1ccc(C(=O)NC(CC(=O)O)c2ccc(OC3CCCC3)cc2)cc1 (stereo not drawn)	-6%	.	-6%	0%	19µM*	.
O=C(N/N=C/c1ccccc1C(=O)O)c1cccc(S(=O)(=O)N2CCOCC2)c1	1%	.	1%	1%	12µM*	.
COC(=O)/C(C#N)=C1/C=Cc2ccccc2N1	?	?	24%	8%	?	-2%
CCCCCn1cnc2c(sc3nc4c(cc32)CSC(C)(C)C4)c1=O	3.2µM*	19%	3.5µM*	?	3.8µM*	-5%
O=C(c1ccccc1)N1CCc2ccccc21	12%	-9%	-2%	0%	1%	-6%
C/C(=N\NC(=O)c1ccc(Cl)cc1)c1ccc(N2CCOCC2)cc1	1%	6%	-2%	7%	-4%	0%
CS(=O)(=O)c1ccc2nc(NC(=O)c3cc(-c4ccccc4)nn3-c3ccccc3)sc2c1	-2%	-27%	-3%	-5%	-7%	-1%
CC(C)Oc1ccc(C(=O)N/N=C/c2ccc(-c3ccc(S(=O)(=O)Nc4ncccn4)cc3)o2)cc1	10%	7%	7%	-1%	27µM*	1%
CC1CC(C)CN(C(=S)Nc2ccc(SC(F)F)cc2)C1 (stereo not drawn)	-3%	16%	-5%	-3%	?	4%
CCOC(=O)N1CCN(CCC(=O)Nc2cccc(F)c2)CC1	.	7%	.	.	-1%	.
Brc1ccccc1-n1nnc(-c2nccs2)n1	1.4µM*	.	2.5µM*	8.2µM*	7.6µM*	.
SMILES	Rab9 promoter act	SMN2 splice up	NPC1 promoter act	ELG1 genotoxic	FLuc modulator	Luc counter
COc1ccccc1Nc1cc(C(=O)NCc2cccs2)c2ccccc2n1	.	-42%	.	.	9.5µM*	.
COc1ccc(OC)c(NC(=O)CSc2ccc3nnc(-c4cccnc4)n3n2)c1	2%	5%	-3%	-10%	-3%	-1%
Cc1nc(-c2ccccc2Cl)sc1C(=O)/C=C/N(C)C	1.8µM*	?	3.2µM*	?	17µM*	1%
O=C(Nc1nc2ccccc2[nH]1)c1ccccc1OC(F)F	0.5µM*	.	0.79µM*	?	0.95µM*	.
O=C(N/N=C/c1cccc2ccccc12)c1n[nH]c2c1CCCC2	-3%	10%	-22%	18%	-16%	-1%
NC(=O)c1cc(-c2csc(-c3cccnc3)n2)ccc1O	4%	.	24%	4%	?	.
COC(=O)C1=C(C)C(c2ccc(OC)cc2OC)NC(=O)N1 (stereo not drawn)	-7%	-17%	7%	5%	-3%	-1%
CC1CCCC(NC(=O)c2ccc3c(SCC(=O)O)c4c(nc3c2)CCC4)C1C (stereo not drawn)	-5%	.	0%	1%	17µM*	.
CCOC(=O)c1ccc(NC(=S)NCCc2ccc(OC)c(OC)c2)cc1	-1%	.	-1%	-6%	-3%	.
CC(C)(C)NC(=O)CSc1ncccc1-c1nc2ccccc2[nH]1	-1%	.	3%	8%	24µM*	.
Cc1ccc(Nc2nc(CSc3nnnn3-c3ccccc3)cs2)cc1	.	-9%	.	.	17µM*	-1%
CC(Oc1ccc(Br)cc1)C(=O)Nc1ccc(N2CCOCC2)cc1N1CCOCC1 (stereo not drawn)	-3%	.	0%	-5%	6%	.
O=C1CN(c2nc(-c3cccs3)nc3sc4c(c23)CCCC4)CCN1	-45%	?	-37%	?	6µM*	-2%
Cc1ccc(C)c(CN2C(=O)c3ccccc3S(=O)(=O)c3ccc(C(=O)NCc4ccccc4)cc32)c1	.	17%	.	.	0%	.
O=C(NNC1=NS(=O)(=O)c2ccccc21)c1ccccc1	25%	.	29%	6%	4.8µM*	.
CC(=O)Oc1cccc(/C=C2\C=C(c3ccc(C)cc3)OC2=O)c1	-1%	-3%	-2%	-4%	2.7µM*	0%
COc1ccc(NC(=O)Cn2ncc3c4ccccc4n(Cc4ccccc4)c3c2=O)cc1OC	.	11%	.	.	2%	.
COc1cccc(-n2c(C)cc(/C=C3/C(=N)N4C(=NC3=O)SN=C4S(C)(=O)=O)c2C)c1	1%	20%	1%	5%	5.4µM*	1%
CC(=Nc1ccccc1)c1sc2ccccc2c1O	?	11µM*	17%	2.9µM*	1.5µM*	-16%
COc1ccc(C(=O)Nc2ccc3cn[nH]c3c2)c(OC)c1	?	13µM*	?	?	6µM*	2%
NS(=O)(=O)c1ccc(CCNC(=O)/C=C/c2ccccc2[N+](=O)[O-])cc1	-2%	-12%	-2%	-12%	1%	0%
O=C(CCc1nnc(CCc2c[nH]c3ccccc23)o1)NC1CCC1	3.5µM*	.	?	?	21µM*	.
